From PubChem BioAssay (Tox21)
Records with an inconclusive call do not appear. A number with no mark means an inactive call. The call rests on the fitted dose curve; in most records, active means well fitted cell-killing curve with a large enough effect in the repeat runs; inconclusive means weak or mixed curves, or effect the other way; inactive means flat fitted curve, though single readings scatter.

assay: qHTS assay to identify small molecule antagonists of the retinoid acid receptor (RAR) signaling pathway - cell viability counter screen (AID 1159551); conditions: C3RL4 cells viability, ATP luminescence (CellTiter-Glo), 6 h; series mostly up to 92.4 µM; activity change, negative = cytotoxicity: at the top concentration; further: nearly all actives have a fitted effect of over 35% in size
Source text: U.S. Tox21 Program National Center for Advancing Translational Sciences [NCATS] NIH Chemical Genomics Center [NCGC] U.S. Environmental Protection Agency [EPA] National Institutes of Environmental Health Sciences [NIEHS] National Toxicology Program [NTP] U.S. Food and Drug Administration [FDA] Tox21 Assay Overview: All-trans Retinoic acid (atRA) is the potent natural metabolite of retinol and plays an important role in normal embryonic development and maintenance of cellular phenotype in adult animals. atRA is the activating ligand for the retinoic acid receptors (RARs) which form heterodimers with retinoid X receptors (RXRs) on the retinoic acid response element (RARE). Through activation of the RAR/RXRs nuclear receptors, atRA regulates the transcription of a large number of protein-coding genes and regulatory RNAs. Intracellular levels of atRA are controlled by the retinol signaling pathway (RSP) that regulates the biosynthesis and catabolism of atRA to maintain physiological levels. Chemicals that interfere with the RSP can cause abnormal intracellular levels of atRA and therefore are potential developmental toxicants. To assess compounds for the potential adverse effect on embryonic development through interfering with retinol signaling, a cell-based RARE luciferase reporter gene assay was used. C3RL4 cell line (OARSA/CFSAN/FDA, Laurel, MD) was used to screen Tox21 10K compound library for identifying inhibitors of the RSP. Also cytotoxicity was assessed by determining the viability of cells based on the quantitation of ATP.
Tox21 Assay Protocol Summary: C3RL4 cells were seeded at 1,000/well in 4 uL of assay medium into white solid 1,536-well tissue culture plates (Greiner Bio-One North America Inc. Monroe, NC) using a Multidrop Combi (Thermo Scientific, Waltham, MA) dispenser. After incubation at 37 C and 5% CO2 for an overnight, 23 nL of compounds dissolved in DMSO, positive control or DMSO only were transferred by a Pintool station (Kalypsys, San Diego, CA). One ul of 1 uM (final concentration) of Retinol was added right after the compound addition by using a Flying Reagent Dispenser (FRD) (Aurora Discovery, San Diego, CA). After 6 hr incubation at 37 C and 5% CO2, 5 uL of CellTiter-Glo reagent (Promega Corporation, Madison, WI) was added to each assay plate using an FRD. Luminescence was quantified on a ViewLux plate reader (PerkinElmer, Waltham, MA) after 30 min incubation at room temperature.
On the % scale 0 is the no-effect control and ±100 the full control effect.

Structure (SMILES)	activity change, negative = cytotoxicity
N[C@@H](Cc1ccc(Oc2cc(I)c(O)c(I)c2)c(I)c1)C(=O)O	-2.24% [at 42.5 µM]
CCNc1nc(Cl)nc(NC(C)(C)C)n1	3.88%
CCC1(CC)C(=O)C=CNC1=O	-1% [at 42.5 µM]
CCCOC(=O)c1cncn1C(C)c1ccccc1 (stereo not given)	-0.352% [at 42.5 µM]
CCOC(=O)N(C)N=O	2.52%
CCCCCCCCBr	-0.472%
CC(=O)CN(CC(C)=O)N=O	0.862%
ClC(Cl)(Cl)Cl	2.98%
O=S1(=O)OCCO1	2.27%
CCOc1cc(OP(=S)(OC)OC)nc(CC)n1	2.5%
CC1NCCOC1c1ccccc1 (stereo not given)	1.46% [at 42.5 µM]
CNC(=O)Oc1cc(C)c(N(C)C)c(C)c1	-3.06%
CCC(C)C(C)(COC(N)=O)COC(N)=O (stereo not given)	-0.143% [at 42.5 µM]
CCCCCCC(=O)CCCCCC/C=C/C[C@@H](O)[C@H](O)[C@@](N)(CO)C(=O)O	2.99% [at 19 µM]
CC(C)C(C)(N)C#N (stereo not given)	-0.271%
COc1ccccc1OC	0.969%
ClCC1CO1 (stereo not given)	-0.214%
CON(C)C(=O)Nc1ccc(Br)c(Cl)c1	-3.65%
CCC1(c2ccccc2)CCC(=O)NC1=O (stereo not given)	0.434% [at 42.5 µM]
Oc1ccc2c3c1O[C@H]1[C@@H](O)C=C[C@H]4[C@@H](C2)NCC[C@@]341	-0.232%

Structure (SMILES)	activity change, negative = cytotoxicity
O=c1[nH]c2ccccc2n1C1CCNCC1	1.71% [at 42.5 µM]
COC(=O)c1ccc(CBr)cc1	4.04%
CCNc1nc(NCC)nc(SC)n1	1.17%
CC(=O)OCC1=C(C(=O)O)N2C(=O)[C@@H](N)[C@H]2SC1	0.328% [at 19 µM]
COc1cccc(C=O)c1	-1.32%
COc1ccc(CN2CCNCC2)c(OC)c1OC	3.59% [at 42.5 µM]
CC1=C2[C@H]3OC(=O)[C@@H](C)[C@@H]3CC[C@@]2(C)C=CC1=O	0.303% [at 42.5 µM]
C=CCN1CC[C@]23CCCC[C@H]2[C@H]1Cc1ccc(O)cc13	-0.748% [at 42.5 µM]
CN(C)C1CCCCC1	0.79%
CN1C(=O)COc2c(C(=O)NC3CN4CCC3CC4)cc(Cl)cc21 (stereo not given)	0.716% [at 42.5 µM]
O=C(NC(O)C(Cl)(Cl)Cl)NC(O)C(Cl)(Cl)Cl (stereo not given)	1.71% [at 42.5 µM]
CNC(=O)Oc1ccccc1C(C)C	1.22%
Nc1c(Cl)c(F)nc(OCC(=O)O)c1Cl	-0.571%
CC[C@H](O)C(C[C@H](C)N(C)C)(c1ccccc1)c1ccccc1	-5.22%
CC(C)(C1CCC(O)CC1)C1CCC(O)CC1 (stereo not given)	-0.251%
Cc1cccc2sc3nncn3c12	1.12%
C#CC(C)(C)O	2.36%
COC1=CC(=O)O[C@@H](/C=C/c2ccccc2)C1	1.23%
C[C@@H](N)[C@@H](O)c1ccccc1	-0.161% [at 42.5 µM]
COP(=O)(OC)O/C(C)=C/C(=O)N(C)C	-0.74%
